# Compound activity from PubChem BioAssay.
# Compounds with a hit are over-represented: about 2.1% of the library has one in this group of screens.
# PfM18AAP inh – blocks P. falciparum M18 aspartyl aminopeptidase | recombinant PfM18AAP, H-Glu-NHMec fluorogenic cleavage | inhibition, % at 7.35 µM | 1.2% of 290,000 active | AID 1822;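 active = inhibition above the campaign mean inhibition over all tested compounds plus 3 SD, cut at about 28% in these data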;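 also: 0% = plate median of test compound wells and 100% = 2 mM ZnCl2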
# Rin1-Abl PPI inh – blocks binding of human Rin1 to Abl; 0.4% of 360,000 active; inhibition, % at 7.35 µM; TR-FRET Rin1/Abl binding, biochemical; AID 588664; P00519+Q13671; in the data active = inhibition above about 5%, passing the limit was not always enough
# Target sequence (P00519 whole entry, looked up): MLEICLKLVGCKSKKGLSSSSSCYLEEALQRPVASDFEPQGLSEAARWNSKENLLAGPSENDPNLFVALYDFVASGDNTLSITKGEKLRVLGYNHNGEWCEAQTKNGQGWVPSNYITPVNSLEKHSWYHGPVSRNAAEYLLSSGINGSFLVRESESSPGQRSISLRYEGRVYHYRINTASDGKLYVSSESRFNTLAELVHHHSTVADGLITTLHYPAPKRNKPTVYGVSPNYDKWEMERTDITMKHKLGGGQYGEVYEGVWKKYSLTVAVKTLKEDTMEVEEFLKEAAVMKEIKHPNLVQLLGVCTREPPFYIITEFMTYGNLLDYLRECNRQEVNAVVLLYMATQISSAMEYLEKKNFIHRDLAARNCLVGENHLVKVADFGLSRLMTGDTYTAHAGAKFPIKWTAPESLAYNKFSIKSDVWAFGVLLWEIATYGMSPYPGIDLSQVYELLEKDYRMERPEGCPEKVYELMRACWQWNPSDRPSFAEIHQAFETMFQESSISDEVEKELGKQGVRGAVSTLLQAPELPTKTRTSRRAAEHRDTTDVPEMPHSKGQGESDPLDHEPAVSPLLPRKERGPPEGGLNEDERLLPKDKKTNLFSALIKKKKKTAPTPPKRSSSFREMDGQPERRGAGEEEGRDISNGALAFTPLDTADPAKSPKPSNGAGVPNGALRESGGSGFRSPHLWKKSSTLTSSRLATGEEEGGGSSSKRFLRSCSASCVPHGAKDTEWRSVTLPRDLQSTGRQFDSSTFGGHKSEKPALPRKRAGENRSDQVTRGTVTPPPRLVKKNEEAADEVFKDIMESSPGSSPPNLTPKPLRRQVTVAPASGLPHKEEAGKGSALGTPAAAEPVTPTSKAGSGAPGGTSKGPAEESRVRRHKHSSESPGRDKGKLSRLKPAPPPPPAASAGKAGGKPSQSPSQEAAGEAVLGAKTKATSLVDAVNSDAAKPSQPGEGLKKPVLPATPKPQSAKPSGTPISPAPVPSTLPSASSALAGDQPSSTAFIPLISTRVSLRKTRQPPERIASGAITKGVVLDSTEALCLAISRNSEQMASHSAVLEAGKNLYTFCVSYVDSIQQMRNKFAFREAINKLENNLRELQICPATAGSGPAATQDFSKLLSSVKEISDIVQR
# Target sequence (Q13671 whole entry, looked up): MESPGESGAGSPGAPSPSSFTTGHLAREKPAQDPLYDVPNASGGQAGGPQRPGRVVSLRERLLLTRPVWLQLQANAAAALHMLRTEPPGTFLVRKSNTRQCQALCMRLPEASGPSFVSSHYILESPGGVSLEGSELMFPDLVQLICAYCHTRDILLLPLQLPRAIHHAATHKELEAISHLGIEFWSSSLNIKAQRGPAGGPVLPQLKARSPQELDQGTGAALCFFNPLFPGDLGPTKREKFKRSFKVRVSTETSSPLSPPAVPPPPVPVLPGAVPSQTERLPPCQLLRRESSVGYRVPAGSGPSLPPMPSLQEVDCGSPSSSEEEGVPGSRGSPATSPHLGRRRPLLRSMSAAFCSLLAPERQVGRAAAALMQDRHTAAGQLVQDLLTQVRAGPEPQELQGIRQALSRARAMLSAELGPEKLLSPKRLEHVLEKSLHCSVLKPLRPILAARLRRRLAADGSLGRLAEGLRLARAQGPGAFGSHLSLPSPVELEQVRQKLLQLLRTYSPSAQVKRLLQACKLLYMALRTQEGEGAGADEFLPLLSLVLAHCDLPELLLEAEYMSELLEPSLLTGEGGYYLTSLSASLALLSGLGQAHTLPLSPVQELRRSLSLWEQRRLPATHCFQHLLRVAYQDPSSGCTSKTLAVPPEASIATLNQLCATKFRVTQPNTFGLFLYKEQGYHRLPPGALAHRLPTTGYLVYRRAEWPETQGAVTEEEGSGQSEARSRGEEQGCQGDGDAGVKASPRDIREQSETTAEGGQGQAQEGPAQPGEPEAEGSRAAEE
# CTSL1 counter – cathepsin L1 inhibition, PFM18AAP counter-screen; AID 1906; recombinant F. hepatica cathepsin L1, Z-Leu-Arg-MCA fluorescence; inhibition, % at 5.96 µM; 0.49% of 300,000 active;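 active = inhibition above the mean of all tested compounds plus 3 SD, set per screening campaign, cut at about 17% in these data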;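 also: 0% = plate median of test compound wells and 100% = 1 µM Z-Phe-Ala-diazomethylketone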
# Calb FLC – affects C. albicans growth with fluconazole; C. albicans CaCi-2 (fluconazole-resistant clinical isolate) + fluconazole, Alamar Blue growth, 48 h; growth inhibition, % (no concentration beside the values); 0.57% of 300,000 active; AID 1979;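 active = growth inhibition above about 58% in most replicates, limit read from the data, passing the limit was not always enough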;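 also: all wells also contain fluconazole at 8 µg/ml as a sub-toxic cotreatment; 0% = median of DMSO wells and 100% = median of geldanamycin control wells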
# * marks the source's active call; other numbers are inactive results; x = not tested or not shown.
SMILES,PfM18AAP inh,Rin1-Abl PPI inh,CTSL1 counter,Calb FLC
O=C(OCn1ncc(Cl)c(Cl)c1=O)c1ccc(C(F)(F)F)cc1,3,-3,x,106*
Cc1ccc(C(CC(=O)O)Nc2nc(N3CCOCC3)nc(N3CCOCC3)n2)cc1 (centres undefined),-5,-3,-2,-12
NNC(=O)c1c[nH]c2ccc(OCc3ccccc3)cc12,x,-3,4,-2
COc1ccc(-c2ccc(=O)n(CC(=O)Nc3cccc(O)c3)n2)cc1OC,1,-6,-2,111*
O=S(=O)(Nc1cccc2cccnc12)c1ccc(S(=O)(=O)N2CCCC2)cc1,-5,-1,-1,96*
O=S(=O)(NCCN1CCOCC1)c1ccc(Cl)s1,6,-2,0,90*
O=C(CCCN1C(=O)c2cccc3cccc(c23)C1=O)N1CCN(c2ncccn2)CC1,-13,-6,0,x
Cc1ccc2c(c1)c1c3n2CCN(C(=O)CCl)C3CCC1 (centres undefined),3,0,39*,-14
CCOc1cc(C(c2c(C)[nH][nH]c2=O)c2c(C)[nH][nH]c2=O)cc(Br)c1OC,30*,1,0,-9
CCOC(=O)N1CCN(C(=O)Nc2cccc3ccccc23)CC1,2,-1,17*,-4
Cn1c(=O)cc(OCCCC(=O)Nc2cccnc2)c2ccccc21,-4,-4,-4,111*
O=C(CN1C(=O)S/C(=C\c2ccccn2)C1=O)Nc1ccccc1,5,3,x,109*
COc1ccc(C(=O)C[n+]2cc(-c3ccc(OC)cc3)n3c2CCCC3)cc1,-9,1,2,-27
COC(=O)CSc1nnc(CNc2ccc(OC)cc2)n1C,4,4,1,2
CCOc1cc(C(c2c(C)[nH][nH]c2=O)c2c(C)[nH][nH]c2=O)cc([N+](=O)[O-])c1O,27,-2,-3,-5
CC(C)C[C@H](NC(=O)OC(C)(C)C)c1nnc(SCc2cccc(F)c2)o1,-1,5,12,-20
C[C@H](CO)N1C[C@H](C)[C@@H](CN(C)S(=O)(=O)c2cn(C)cn2)Oc2ccc(NC(=O)C3CCCCC3)cc2C1=O,x,1,x,x
COc1ccc(CN2CCN(C(=O)c3cccs3)CC2)cc1Br,29*,-3,1,17
O=C(N/N=C/c1ccccc1O)c1cccc(C(F)(F)F)c1,0,1,5,80*
COc1ccc(Cc2nnc(SCC(=O)N3CCCCC3)o2)cc1,9,-1,17*,-15
C#CCO[C@@H]1C[C@H](n2cnc3c(NC(=O)c4ccccc4)ncnc32)O[C@@H]1CO,x,0,0,10
CCOc1cc(C=O)cc(N=Nc2cccc([N+](=O)[O-])c2)c1O,4,-3,2,104*
CC(C)Oc1ccc(C(=O)NCCCNC(=O)c2ccccn2)cc1,-3,1,1,8
Nc1c(C(=O)c2ccccc2)sc(Nc2ccccc2)c1S(=O)(=O)c1ccccc1,21,1,19*,6
CCOC(=O)c1c(C)oc(=O)c(CC)c1O,x,-3,x,x
SMILES,PfM18AAP inh,Rin1-Abl PPI inh,CTSL1 counter,Calb FLC
Cc1ccc(-c2nc3ccc(Cl)cc3c(=O)n2O)cc1,1,0,-4,106*
CCOc1ccccc1NC(=O)c1ccc2c(c1)C(=O)N(CC1CCCO1)C2=O (centres undefined),2,-2,18*,-7
COc1ccc(OC)c2[nH]c(C(=O)N/N=C/c3ccccc3O)cc12,-7,-4,0,90*
CCOc1ccccc1C(=O)NC(C(=O)N(C)c1c(N)n(Cc2ccccc2)c(=O)[nH]c1=O)C(C)C (centres undefined),x,1,x,x
COCCn1c(SCC(=O)c2ccc3c(c2)OCCO3)nnc1-c1ccco1,-11,1,-1,19
Cc1ccc(CC2CC(=O)N(c3ncccn3)C2=O)cc1 (centres undefined),5,0,3,-9
COc1cc(/C=C2\C(=N)N3N=CSC3=NC2=O)ccc1OS(=O)(=O)c1ccccc1[N+](=O)[O-],29*,0,1,5
Cc1ccccc1OCC(=O)OCC(=O)NCc1ccccc1,x,3,x,x
O=C(Oc1ccc2c3c(c(=O)oc2c1)CCCC3)c1cccs1,0,2,-8,15
CCN1CCc2nc(N)sc2C1,44*,-2,-3,-9
Cn1c(=O)[nH]c(=O)c2c1nc(N/N=C/C(Br)=C/c1ccccc1)n2CCO,30*,-4,9,6
Cc1ccc(C2OC3=C(C(=O)CC(C)(C)C3)C(N)=C2C#N)o1 (centres undefined),14,-5,4,11
